We go through 20 compounds from PubChem BioAssay (NCI).

Structures are written as SMILES. About 79,000 compounds went through this panel and 15% of them were active in at least one assay; those are over-represented in the sample as a whole. A number with no mark means an inactive call. The source made the active and inactive calls. No stated cut-off is given here; in the data, active means growth inhibition above about 70%; inactive means the rest.

A short description of assay [1]: NCI Yeast Anticancer Drug Screen. Data for the rad50 strain (AID 155).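 Further: 0% = growth of vehicle-only cultures of the same strain.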 As to conditions: S. cerevisiae rad50 strain growth inhibition; at 50.0 µM; stronger effect = higher value. In outline: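 Vehicle-treated cultures provide the reference for the growth inhibition reported for compound-exposed, repair-deficient yeast.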
Assay [2] can be described thus: NCI Yeast Anticancer Drug Screen. Data for the mec2-1 strain (AID 157). As to conditions: S. cerevisiae mec2-1 strain, at 50.0 µM, stronger effect = higher value. In outline: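 Cells of the genetically defined mec2-1 yeast strain are incubated with test compound. Inhibition of growth is calculated against vehicle-treated controls.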
Assay [3] can be described thus: NCI Yeast Anticancer Drug Screen. Data for the sgs1 mgt1 strain (AID 161).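 Further: 0% = growth of cultures given vehicle only.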 As to conditions: S. cerevisiae sgs1 mgt1 strain, at 50.0 µM, stronger effect = higher value. In outline:
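Test agents were incubated with a DNA-repair-mutant yeast strain. Growth was then read and compared against vehicle-treated controls.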

Assay [4] can be described thus: NCI Yeast Anticancer Drug Screen. Data for the cln2 rad14 strain (AID 165).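 Further: 0% = growth equal to vehicle treated cultures.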 The settings on record: S. cerevisiae cln2 rad14 strain, at 50.0 µM, stronger effect = higher value. In outline:
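The screen exposed genetically defined yeast (cln2 rad14) to test compounds and scored growth inhibition relative to vehicle-treated controls.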

The nature of assay [5]: NCI Yeast Anticancer Drug Screen. Data for the bub3 strain (AID 167). The settings on record: S. cerevisiae bub3 mutant strain, at 50.0 µM, stronger effect = higher value. In outline:
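Mutant yeast screening strain plus compound; vehicle-treated cultures serve as the 0% inhibition reference.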

Assay [6] in a line: NCI Yeast Anticancer Drug Screen. Data for the mlh1 rad18 strain (AID 175). As to conditions: S. cerevisiae mlh1 rad18 strain growth inhibition; at 50.0 µM; stronger effect = higher value. In outline:
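Compound-treated yeast growth, normalised to vehicle controls. Strain bears defined DNA repair mutations.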

For the compound `O=C=NC(c1ccccc1)(c1ccccc1)c1ccccc1`, the growth inhibition in assay [1] was -4.25%; in assay [2] it was -18.1%; in assay [3] it was 1.65%; in assay [4] it was 11.5%; in assay [5] it was -5.5%; in assay [6], 13.2%.

`Cc1ccc(-c2noc(C)n2)cc1`: the growth inhibition is -12.9% in assay [1]; 13.2% in assay [2]; -2.75% in assay [3]; -14.2% in assay [4]; 4% in assay [5]; 9.2% in assay [6].

For the compound `CCC1OC2(C)CC(C#N)(C#N)C1(C#N)C(=N)O2` (stereo not given), the growth inhibition in assay [1] is 0.6%; in assay [2] it was -3.9%; in assay [3], -46.4%; in assay [4], -8.2%; in assay [5] it was -31.4%; in assay [6], -10.7%.

For the compound `CNC(=S)/C(=N\Nc1nc[nH]c1C(N)=O)C(N)=S`, the growth inhibition was -3.7% in assay [1]; 7.85% in assay [2]; 38.5% in assay [3]; -0.8% in assay [4]; 15.1% in assay [5]; 21.1% in assay [6].

Take `CNC(=O)c1cccnc1`: the growth inhibition in assay [1] is -5.35%; in assay [2] it was -26%; in assay [3] it was -20.6%; in assay [4], 6.7%; in assay [5] it was -12.2%; in assay [6] it was -8.35%.

Take `CCO/C=N\C1=C(C#N)SC2=N/C(=C\c3ccc(OC)cc3)C(=O)N21`: the growth inhibition in assay [1] is -7.4%; in assay [2], -25.1%; in assay [3], 7.35%; in assay [4] it was 6.45%; in assay [5] it was -2.1%; in assay [6], -57.8%.

For `CCCCCCCCCC(O)CC(=O)c1c(O)cccc1O` (stereo not given), the growth inhibition in assay [1] was 69.8%; in assay [2], 77.2% (active); in assay [3] it was 82.8% (active); in assay [4], 86.2% (active); in assay [5] it was 82.1% (active); in assay [6], 78.7% (active).

As to `CC(=O)c1ccc(NC(=O)/C(CC(=O)/C=C/c2ccccc2)=N/NC(N)=S)cc1`, the growth inhibition in assay [1] was 37.1%; in assay [2], -32.4%; in assay [3], 23.9%; in assay [4], 16.3%; in assay [5] it was 35.1%; in assay [6] it was 9.65%.

With `NNc1[nH]c(=S)[nH]c1C(N)=O`, the growth inhibition in assay [1] was -29.6%; in assay [2] it was -8.5%; in assay [3], -21.4%; in assay [4], -7.65%; in assay [5], -22.1%; in assay [6] it was -11.7%.

As to `CC(C)(C)c1cc(C2COC(=O)COCCOCC(=O)OCCOCCO2)cc(C(C)(C)C)c1O` (stereo not given), the growth inhibition in assay [1] is 12.5%; in assay [2], -13.8%; in assay [3], -10.4%; in assay [4], 4.4%; in assay [5], -23.3%; in assay [6], -60.5%.

On to `COc1ccc2cc(CN3CCC(C4CCNCC4)CC3)ccc2c1`, for which the growth inhibition in assay [1] is 15.6%; in assay [2], -4.8%; in assay [3], 1.55%; in assay [4] it was 14.7%; in assay [5] it was 20.8%; in assay [6] it was 86% (active).

As for `CC1=CC(=O)c2ccc(C)cc2C1=O`, the growth inhibition in assay [1] was -8.9%; in assay [2] it was -24.4%; in assay [3], -6.9%; in assay [4], -18.9%; in assay [5], -0.4%; in assay [6], 5.85%.

For `CCn1c2c(c3ccccc3c1=O)C(=O)c1ccccc1-2`, the growth inhibition in assay [1] is 12%; in assay [2] it was 3.9%; in assay [3], 16.8%; in assay [4], 12.8%; in assay [5], -3.85%; in assay [6] it was -49.4%.

Turning to `CCOC(=O)c1cc(C)nc2c1c(=O)n(-c1ccccc1)c(=O)n2CCCCN1CCN(c2ncccn2)CC1`, the growth inhibition in assay [1] is 9.75%; in assay [2], -32.4%; in assay [3], 12.2%; in assay [4], 7.45%; in assay [5] it was -16.9%; in assay [6], -38.5%.

Consider `COc1ccc(-c2coc3c4c(ccc3c2=O)OCO4)cc1OC`, for which the growth inhibition in assay [1] is 3.6%; in assay [2], -13.4%; in assay [3] it was 0.45%; in assay [4], 7.2%; in assay [5] it was -8.45%; in assay [6] it was -30.8%.

Regarding `O=c1c2ccccc2nc(-c2ccccc2)n1/N=C/c1ccccc1[N+](=O)[O-]`, the growth inhibition in assay [1] is 18.2%; in assay [2], 1%; in assay [3], 26.8%; in assay [4] it was 8.35%; in assay [5] it was 18.4%; in assay [6] it was -56.2%.

Regarding `COc1ccc2nc(NC(=O)/C(C#N)=C/c3ccccc3)sc2c1`, the growth inhibition in assay [1] was 5.9%; in assay [2], -24.9%; in assay [3], 44.6%; in assay [4], -3.3%; in assay [5] it was -8.95%; in assay [6], -5.7%.

With `Cn1c2c(c3ccccc3c1=O)C(=O)c1ccccc1-2`, the growth inhibition was 43% in assay [1]; -14.2% in assay [2]; 9.3% in assay [3]; 26.1% in assay [4]; 7.7% in assay [5]; -23.7% in assay [6].

For the compound `N#Cc1c(N)oc(-c2cccc([N+](=O)[O-])c2)c1C#N`, the growth inhibition was 24.6% in assay [1]; 28.9% in assay [2]; -19.9% in assay [3]; 10.8% in assay [4]; -6.3% in assay [5]; -16.9% in assay [6].

In the case of `CC1CC(=O)N(N(C)C)C2(C#N)C(=O)N=C(N)C12C#N` (stereo not given), the growth inhibition in assay [1] is 15.4%; in assay [2], 22.6%; in assay [3], -16.1%; in assay [4] it was 2.75%; in assay [5] it was -4%; in assay [6] it was -4.75%.
